Screens: PubChem, National Center for Advancing Translational Sciences (NCATS)
Shown are actives, neighbours in structure and some others; about 2.4% of the full set was active somewhere.
D2 PAM-1 – D2 dopamine receptor (human) potentiation; P14416; HEK293 T-REx D2, calcium flux, EC20 dopamine potentiation; potentiation, % at 10 µM; 0.34% of 340,000 active; AID 485347;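 active = potentiation over 3 SD above the plate norm, cut at about 30% in these data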; note: 0% is about no effect
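Cells plated with tetracycline inducer and held overnight at 30 C; calcium dye loaded 30–90 min at room temperature; baseline taken, compound added and read 180 s; EC20 dopamine then added and read 180 s.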
D2 antagonist – D2 dopamine receptor (human) antagonism | P14416 | HEK293 TREx D2 cells, calcium flux, dopamine EC80 | inhibition, % at 10 µM | 2% of 340,000 active | AID 485344; in the data active = inhibition above about 30%; inactive = below that, where a call was filed; note: 0% is about no effect
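Antagonism is scored as inhibition of an EC80 dopamine-evoked calcium signal in a force-coupled, tetracycline-inducible HEK293 T-REx D2 line, with compound present 180 s before agonist.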
B2AR arrestin – agonists driving beta-arrestin recruitment to human beta2-adrenergic receptor; beta-arrestin recruitment to beta2AR, cell-based reporter; P07550; Potency, µM (top dose mostly 46.1 µM), for the others: at the top dose activation, most hits filed as activators; AID 492947; 0.02% of 330,000 active; active = well fitted activation curve with a large enough effect;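 note: potency is the fitted concentration of half-maximal effect; 0% = DMSO controls and full agonism = EC100 isoproterenol or metaproterenol; nearly all actives have a fitted effect of over 65% in size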
Target sequence (P07550 whole entry, looked up): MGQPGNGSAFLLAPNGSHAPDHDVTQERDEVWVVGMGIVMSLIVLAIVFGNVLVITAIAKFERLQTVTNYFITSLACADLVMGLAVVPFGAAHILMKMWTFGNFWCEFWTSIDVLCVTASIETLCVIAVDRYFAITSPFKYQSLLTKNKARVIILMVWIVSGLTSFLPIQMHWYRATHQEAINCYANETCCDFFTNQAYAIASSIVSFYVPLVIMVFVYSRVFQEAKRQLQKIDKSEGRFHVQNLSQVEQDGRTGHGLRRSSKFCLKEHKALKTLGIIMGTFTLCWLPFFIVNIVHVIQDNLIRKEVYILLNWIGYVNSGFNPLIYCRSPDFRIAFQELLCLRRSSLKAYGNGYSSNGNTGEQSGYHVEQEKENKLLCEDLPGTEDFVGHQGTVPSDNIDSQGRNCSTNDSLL
D2 ag-1 – activates the human D2 dopamine receptor. P14416. DiscoveRx PathHunter D2 beta-arrestin, luminescence, 90 min; 100% = 57 uM dopamine signal. activation, % (concentration not given with the values). 0.084% of 360,000 active. AID 624465; in the data active = activation above about 40%
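Agonist mode: compounds alone added to overnight-plated D2 PathHunter cells for 90 min at 37 C, with 57 uM final dopamine (EC100) defining full response. Beta-arrestin recruitment detected by chemiluminescent reagent, read after 1 h at ambient temperature.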
D2 PAM-2 – human D2 receptor positive allosteric modulation; P14416; DiscoveRx D2 beta-arrestin cells, luminescence, 90 min; 100% = 57 uM dopamine signal; potentiation, % (no concentration beside the values); 0.23% of 360,000 active; in the data active = potentiation above about 50%
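PathHunter D2 cells, attached overnight at 37 deg C, received compound in DMSO plus dopamine at EC20 (50 nM final) for 90 min at 37 deg C. Beta-arrestin recruitment was read as luminescence after 1 h with detection reagent at ambient temperature.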
D2 ag-2 – activates the human D2 dopamine receptor; activation, % at 2 µM; 0.53% of 340,000 active; HEK293 T-REx D2 cells, calcium flux agonist mode; P14416;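 active = activation over 3 SD above normal in the single-dose calcium agonist read, cut at about 30% in these data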; note: 0% is about no effect
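Agonism is scored from calcium flux in a force-coupled, inducible HEK293 cell line expressing D2, read kinetically for 180 s after compound addition against dopamine controls.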
An asterisk follows results filed as active; ? = inconclusive; . = no result given.

SMILES	D2 PAM-1	D2 antagonist	B2AR arrestin	D2 ag-1	D2 PAM-2	D2 ag-2
Cc1cc(C)c(OCCCCNCc2ccccc2)c(Cl)c1	-14	49*	0%	-2	-20	-1
CN(CC(=O)Nc1cccc(S(=O)(=O)N2CCCCC2)c1)Cc1ccc(F)cc1	-18	32*	0%	0	-15	0
Cc1ccccc1N1CCN(C(=O)c2cc(C3CC3)nn2-c2ccccc2)CC1	2	-2	0%	-4	-17	0
CCc1ccc(C(=O)COC(=O)c2cccnc2Cl)cc1	7	0	-1%	3	-9	0
O=C(O)C/C(=C\c1cc2c(cc1Br)OCO2)c1nc2ccccc2s1	.	-8	0%	-3	-6	-3
CCCc1cc(=O)[nH]c(SCC(=O)N2CCOCC2)n1	-2	-1	-1%	-8	-2	1
Oc1c(Cl)cc(Cl)c2c1NCCC2	1	39*	-2%	?	17	1
O=C(CCC1CCCCC1)Nc1ccc(C(=O)c2ccncc2)cc1	-9	48*	0%	0	-23	-1
COc1ccc2c3c(cccc13)N(C)N=C2C	8	-1	0%	7	56*	0
COc1ccc(N(C(=O)/C=C\C(=O)Nc2ccc(C)cc2)C(C(=O)NCc2ccco2)c2ccc(C)cc2)cc1 (stereo not drawn)	9	.	.	.	.	.
CC1CCCCN1Cc1nc2c(c(=O)n(C)c(=O)n2C)n1Cc1c(F)cccc1Cl (stereo not drawn)	-3	10	0%	-1	-5	1
Cc1cc(C)nc(N2CCCC(C(=O)Nc3nnc(C(C)(C)C)s3)C2)n1 (stereo not drawn)	3	48*	0%	2	-11	-2
CCN(CC(=O)Nc1cc(Cl)ccc1C)C(=O)COc1ccccc1F	4	40*	0%	-3	-28	-2
COc1ccc(OC)c(C=NNC(=O)c2ccccc2NS(=O)(=O)c2cccs2)c1	.	.	-1%	-3	-1	.
CCc1ccc(C(=O)NC2=NC(c3ccccc3F)CC(=O)N2)cc1 (stereo not drawn)	-5	.	.	.	.	6
O=C(Nc1ccccc1C(=O)N1CCCC1)c1ccccc1	-5	-20	0%	-3	22	1
COCCn1nnnc1SCC(=O)N1CCCCC1	-7	34*	0%	-3	-6	0
C[C@H](CO)NC(=O)c1nc[nH]c1C(=O)N[C@@H](C)c1ccccc1	.	.	.	-2	0	.
COCCN(C(=O)COC(=O)/C=C/c1ccc2c(c1)OCO2)c1c(N)n(Cc2ccccc2)c(=O)[nH]c1=O	4	-6	0%	-3	-16	1
CCCCn1c(SCC(=O)NCc2cccs2)nc2c1c(=O)n(C)c(=O)n2C	.	.	-4%	-1	0	.
CC1(C)CC(=O)c2cc(-c3nc(-c4ccc(Cl)cc4)cs3)c(=O)n(-c3ccc(Cl)cc3)c2C1	-1	.	.	.	.	1
CCc1nnc(NC(=O)CCC(=O)NCc2ccc(C)cc2)s1	14	-1	0%	3	-5	-1
NC(N)=N/N=C/c1ccc(OS(=O)(=O)c2ccccc2)cc1	-8	30*	0%	7	-12	1
CCOc1ccc(N(C(=O)c2snc(C(N)=O)c2N)C(C)C(=O)NC2CCCCC2)cc1 (stereo not drawn)	.	18	0%	6	-13	-3
COc1ccc(CCNC(=O)CCC(=O)c2cccs2)cc1OC	-9	44*	0%	-4	-4	27
SMILES	D2 PAM-1	D2 antagonist	B2AR arrestin	D2 ag-1	D2 PAM-2	D2 ag-2
Cn1ncc2c(O/N=C(\N)c3ccc(C(C)(C)C)cc3)ncnc21	13	-1	-1%	86*	85*	0
O=C(NN=C1CCCC1)c1ccn[nH]1	-1	42*	-1%	-2	8	0
O=c1cc(C(Cl)(Cl)Cl)oc2c1ccc1ccccc12	-7	23	-1%	10	85*	0
O=C1C[C@@H](c2ccc(O[C@@H]3O[C@H](CO)[C@@H](O)[C@H](O)[C@H]3O)cc2)Oc2cc(O)ccc21	-3	13	?	-4	-10	0
COc1ccccc1N1CCN(C2CCCN(S(=O)(=O)c3cccc(Cl)c3)C2)CC1 (stereo not drawn)	-27	53*	-1%	-3	-49	-1
C/C(=N\NC(=O)c1ccc(Br)cc1)C1C(=O)c2ccccc2C1=O	-4	-2	0%	-2	-14	3
C[C@@H](C(=O)N1CCN(C(=O)OC(C)(C)C)CC1)n1cc(CCCN=C(NC(=O)OC(C)(C)C)NC(=O)OC(C)(C)C)nn1	0	8	0%	-2	-4	0
CCN1CCc2nc(SCC(=O)Nc3ccc(OC)cc3)c(C#N)cc2C1	-23	36*	0%	-2	-20	0
Cc1ccc(SCC(=O)NC(C)(C)C)cc1	1	37*	.	0	-3	0
COc1ccc(OC)c(NC(=O)c2ccc(CN3CCc4ccccc4C3)cc2)c1	-20	41*	0%	-3	-27	0
CCN(CCCNC(=O)C1CCN(S(=O)(=O)CC)CC1)c1cccc(C)c1	-5	-3	0%	-1	-3	0
OCCN(Cc1ccccc1)CC1CC2C=CC1C2 (stereo not drawn)	9	37*	.	-2	5	0
CCc1ccc(-c2cc(C(=O)Nn3cnnc3)c3ccccc3n2)cc1	11	-13	0%	-2	-21	0
O=C(Cn1ncc2c(=O)oc3ccccc3c21)NCCN1CCN(c2ccccc2F)CC1	-25	-17	0%	-2	-6	37*
COc1ccc(C(=O)O/N=C(/c2ccccc2)c2ccncc2)cc1OC	.	.	0%	7	24	.
Cc1cc(C(=O)CSc2nnc(-c3ccc(F)cc3)o2)c(C)n1CC1COc2ccccc2O1 (stereo not drawn)	-9	41*	-1%	-1	-4	0
CCCCNC(=O)C1CCN(S(=O)(=O)c2c(C)noc2/C=C\c2ccc(OC)cc2)CC1	-18	40*	0%	-4	-5	-1
CC(C)c1nc(SCC(=O)Nc2ccc(N(C)C)cc2)c2ccccc2n1	1	34*	0%	-19	-5	-1
CC(C)N(c1ccccc1)c1ccc(NC(=O)COC(=O)CCN2C(=O)c3cccc([N+](=O)[O-])c3C2=O)cc1	-9	-2	-1%	?	61*	-1
